Screening data from PubChem BioAssay.
RORgamma inh = inhibitors of mouse ROR gamma transcriptional activity; Potency, µM (doses to about 53.6 µM), for the others: at the top dose activity change, negative = inhibition, usual class: inhibitors; Drosophila S2 Gal4-RORgamma UAS-luciferase reporter, 20 h; hit rate 5.4% among 310,000; AID 2551; note: potency is the fitted concentration of half-maximal effect; % is set by controls: 0 for no effect and ±100 for the full control effect; nearly all actives have a fitted effect of over 60% in size
Target sequence (P51450 whole entry, looked up, the tested form may be a part): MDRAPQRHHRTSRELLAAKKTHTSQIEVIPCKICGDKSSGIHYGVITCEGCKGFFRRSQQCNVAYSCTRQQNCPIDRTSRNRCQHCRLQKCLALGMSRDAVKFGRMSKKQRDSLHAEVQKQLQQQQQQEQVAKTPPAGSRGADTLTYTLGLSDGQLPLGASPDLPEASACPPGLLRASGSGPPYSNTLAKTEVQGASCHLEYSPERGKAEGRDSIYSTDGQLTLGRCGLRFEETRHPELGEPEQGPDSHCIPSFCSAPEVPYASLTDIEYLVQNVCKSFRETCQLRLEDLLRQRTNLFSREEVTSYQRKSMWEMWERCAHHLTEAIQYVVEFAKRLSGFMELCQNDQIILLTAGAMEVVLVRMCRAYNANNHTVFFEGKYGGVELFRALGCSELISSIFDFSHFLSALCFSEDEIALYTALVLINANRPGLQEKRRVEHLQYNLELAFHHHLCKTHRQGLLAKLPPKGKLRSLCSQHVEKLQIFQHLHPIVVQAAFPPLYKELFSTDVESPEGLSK
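A Gal4/UAS one-hybrid system in insect cells: metallothionein-promoter Gal4–ROR gamma fusion plus Photinus luciferase reporter. Copper sulfate 700 uM final, 20 hr ambient incubation, luminescent detection after 10 min with reagent.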
CtBP-E1A blk = blocks the CtBP interaction with E1A; AlphaScreen GST-E1A/His-CtBP binding, 1536-well; hits give low values; activity change, % (concentration not given with the values); hit rate 0.49% among 340,000; AID 651724; in the data active = activity change below about -65%; inconclusive = mostly about -30% to -63%; note: % is set by controls: 0 for no effect and ±100 for the full control effect
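In 5 uL wells, 23 nL compound meets equimolar GST-E1A and His-CtBP (5X stock 125 nM each) for 2 h, 37 °C. Beads (5X, 50 ug/mL) then 1 h, 37 °C, dark.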
MBNL1 CUG block = MBNL1-poly(CUG) RNA binding inhibition; Q9NR56; TR-FRET MBNL1-His/biotin-(CUG)12 binding, 665/545 ratio; Potency, µM (doses to about 57.5 µM), for the others: at the highest dose activity change, negative = inhibition, usual class: inhibitors; hit rate 0.036% among 280,000; AID 2675; active = well fitted inhibition curve with a large enough effect in the signal ratio, with a control signal flat, not every such curve was filed as active; inconclusive = small, poorly fitted or top-dose-only effect, or effect the other way, or a change in a side signal; inactive = no such curve, though single readings can be large or run the other way; the % refers to the signal ratio; note: potency is the fitted concentration of half-maximal effect; % is set by controls: 0 for no effect and ±100 for the full control effect
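Compound titration spanned 92 nM–58 uM against the MBNL1-His/biotin-(CUG)12 complex. After 60 min at room temperature with 5 nM streptavidin-XL665 and 0.055 ng/ul terbium anti-His, ratiometric 665/545 nm emission (Ex 340 nm) normalized to controls.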
Six1-Eya2 blk = inhibitors of human Six1/Eya2 interaction; AlphaScreen GST-Six1/His-Eya2 binding, biochemical; hits give low values; activity change, % (test concentration not listed); hit rate 0.56% among 360,000; AID 651725; in the data active = activity change below about -65%; inconclusive = mostly about -30% to -63%; note: % is set by controls: 0 for no effect and ±100 for the full control effect
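Homogeneous AlphaScreen proximity assay pairing GST-Six1 with His-tagged Eya2 (added as 5X mix: 250 nM and 500 nM) in 50 mM Tris pH 8.0, 300 mM NaCl, 1 mM TCEP. Glutathione donor and nickel acceptor beads; 1 h, 37 °C, dark.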
CBFb-RUNX1 inh = CBF-beta/RUNX1 interaction disruption; 230,000 tested, under 10 active; AlphaScreen CBFb-His/RUNX1-biotin binding, biochemical; AID 1477; Potency, µM (highest dose often 59.8 µM), for the others: top-dose activity, negative = inhibition, actives largely listed as inhibitors; Q01196+Q13951; note: % of control where 0% means no effect
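CBFb-His/RUNX1-biotin, 30 nM each, preincubated 20 min RT; compound 15 min RT; Ni + streptavidin beads 50 ng each, 90 min RT; AlphaScreen read.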
Gal4-VP16 FLuc = Gal4-VP16 reporter inhibition counter-screen; Drosophila S2 Gal4-VP16 UAS-luciferase, luminescence, 20 h; hit rate 3.5% among 310,000; AID 2546; Potency, µM (series often up to 53.6 µM), for the others: top-dose activity, negative = inhibition, most hits filed as inhibitors;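 note: Gal4-VP16 expression switched on by copper sulfate through the metallothionein promoter; potency is the fitted concentration of half-maximal effect; % is set by controls: 0 for no effect and ±100 for the full control effect; nearly all actives have a fitted effect of over 50% in size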
Active calls of the source: *; ? = inconclusive; . = no result given; [ ] = another dose, or the depositor's remark. Only some compounds are listed: those with a hit (about 5.5% of all), similar ones and a draw of the others. Unless noted, calls come from the whole dose curve; as a rule, active = well fitted curve in the direction sought with a large enough effect; inconclusive = small, poorly fitted or top-dose-only effect, or another doubt; inactive = no such curve, though single readings can be large; an effect the other way counts as inactive or inconclusive.

SMILES	RORgamma inh	CtBP-E1A blk	MBNL1 CUG block	Six1-Eya2 blk	CBFb-RUNX1 inh	Gal4-VP16 FLuc
Cc1cccc(OCC(=O)NCC(=O)N/N=C/c2ccccc2)c1	-10%	3	1%	-2	.	-3%
COc1cc(/C=C\C(=O)N2CCC=CC2=O)cc(OC)c1OC	5µM*	.	.	.	-1%[21.7 µM]	5µM*
Cc1cccc(N2CCN(C(=O)CCN3C(=S)NC(C)(C)CC3C)CC2)c1C (configuration not stated)	4.5µM*	-8	2%	-11	-9%	?
Cc1ccc(NC(=S)NC(=O)c2c(-c3ccccc3Cl)noc2C)cc1	4µM*	-13	4%	-7	2%	11µM*
Cc1cc(NCCCn2ccnc2)n2ncc(-c3ccccc3)c2n1	4.5µM*	-16	-4%	-23	-6%	7.9µM*
Cc1ccc(NC(=O)C2CCN(S(=O)(=O)c3ccc(N4CCCC4=O)cc3)CC2)cc1Cl	?	-4	-1%	15	.	3.2µM*
CCOC(c1cc(OC)cc([N+](=O)[O-])c1OC)C(C)C(OC)[C@@H](C)/C=C/CC(=O)OC (some centres not stated)	-11%[10 µM]	.	.	.	-2%[13.1 µM]	-10%[10 µM]
CC(=O)N(C)c1ccc(NC(=O)CCN2C(=O)c3ccccc3C2=O)cc1	8%	0	8%	1	.	6%
Cc1ccc(C)c(S(=O)(=O)Nc2cc(SCC(=O)O)c(O)c3ccccc23)c1	-30%[10 µM]	-7	.	-23	?	14µM*
COc1ccc(C(=O)NCCn2cc(SCC(=O)NCC3CCCO3)c3ccccc32)cc1 (configuration not stated)	15%	-11	-4%	-3	.	-1%
S=c1[nH]nc(C23CC4CC(CC(C4)C2)C3)n1Cc1ccco1	1.3µM*	-1	0%	-3	-2%	11µM*
CCc1ccc2oc(-c3ccc(OC)cc3)cc(=Nc3cccc(C(=O)O)c3)c2c1	?	-16	7%	-1	-10%	11µM*
NC(=S)NN=C(c1ccc(Br)cc1)C1CC1	.	-2	.	-1	.	.
COc1ccc(-n2c(-c3ccccc3)nc(=S)c3c2CCCC3)cc1	14µM*	10	?	-1	-1%	?
O=C(O)CSc1c2c(nc3cc(C(=O)NCCN4CCOCC4)ccc13)CCC2	1%	-15	?	0	?	-4%
Cc1ccc([C@H]2C[C@@H](n3cc(-c4ccc(F)cc4)nn3)[C@H](O)CN2C(=O)c2cccs2)cc1	.	-1	.	-2	.	.
Cc1ccc(CNC(=O)CSc2nc(=O)n3cccc(C)c3n2)cc1	.	4	.	-2	.	.
COCc1nnc(NC(=O)c2sc3ccccc3c2Cl)s1	8%	-3	23%	-3	4%	?
Cc1cc(C)c2c(N)c(C(=O)Nc3ncc(C)s3)sc2n1	2µM*	-20	?	-1	?	2.8µM*
COc1cccc(C(=O)NC(=S)Nc2ccccc2N2CCCCC2)c1	2.5µM*	?	4%	-29	.	5µM*
CCC1CCCCN1C(=O)CCC(=O)Nc1nnc(C(F)(F)F)s1 (configuration not stated)	25%	-4	-1%	7	.	-3%
Cc1cc(C)n2nc(SCC(=O)c3ccccc3)nc2n1	15%	13	-5%	-1	7%	22%
CCCCN(C)CCn1c(=S)[nH]c2cc(OCC)c(OCC)cc2c1=O	11µM*	0	-15%	11	-1%	?
C[C@@H]1COC(=O)[C@H](CC(=O)OC(C)(C)C)C/C=C\C[C@@H](CC(=O)N(CCO)Cc2ccccc2)C(=O)N1	.	-25	.	8	.	.
CC1(C)Cc2ccccc2C(NNC(=O)c2ccccc2)=N1	-12%	19	1%	-13	1%	-8%
SMILES	RORgamma inh	CtBP-E1A blk	MBNL1 CUG block	Six1-Eya2 blk	CBFb-RUNX1 inh	Gal4-VP16 FLuc
Cc1cn([C@H]2C[C@H](O)[C@@H](CNCC3=Cc4cc(O)ccc4OC3)O2)c(=O)[nH]c1=O	.	1	.	4	.	.
O=S(c1cc(Cl)cc(Cl)c1O)c1cc(Cl)cc(Cl)c1O	22%	-24	.	-92*	.	-6%
COc1ccccc1-c1nnc(NC(=O)c2ccccc2F)o1	2µM*	0	-6%	-20	-16%	2.8µM*
O=C(CSC1=NCCS1)Nc1ccnc2ccccc12	-39%	12	1%	-4	1%	4µM*
COc1ccc(CCN(C)C(=O)COC(=O)/C=C/c2ccc(C)o2)cc1OC	.	0	.	2	.	.
CCCCC(O)(c1ccc(CC)cc1)C(CN1CCOCC1)c1ccccc1 (configuration not stated)	38%	7	-2%	7	.	-30%
Cc1c(Cl)c([N+](=O)[O-])nn1Cc1ccc(C(=O)N/N=C\c2ccccn2)o1	-35%	-3	?	?	-27%	2%
CC(=O)Nc1ccc(N(C(=O)c2ccco2)C(C(=O)NC2CCCC2)c2ccc(N(C)C)cc2)cc1 (configuration not stated)	10µM*	3	-6%	1	.	-1%
Cc1ccc(C)c(NC(=S)N/N=C/C(C)c2ccccc2)c1 (configuration not stated)	0.56µM*	3	-4%	-2	-3%	7.1µM*
CN(C)CCN(C)C1CN(CCc2ccccc2)S(=O)(=O)C1 (configuration not stated)	.	2	.	0	.	.
O=C1/C(=C/c2ccccn2)SC(=S)N1N1CCOCC1	2%	-2	.	0	7%	12%
O=C(NCc1cccnc1)NC1(C(F)(F)F)Oc2ccccc2O1	10µM*	-2	3%	3	-4%	?
N#CCC(=O)NN	-1%	.	.	.	.	-8%
Cc1[nH]c2c(C)cccc2c1CCNC(=O)c1ccc2c(c1[N+](=O)[O-])C(=O)c1ccccc1C2=O	6.3µM*	-92*	?	-65*	-19%	?
CC(C)(C)c1ccccc1OCC(=O)Nc1ccccc1C(=O)NCc1cccnc1	13%	0	-4%	-3	.	3%
Cc1ccc(C(=O)N(Nc2nc3ccccc3s2)C(=O)c2ccc(C)cc2)cc1	8.9µM*	9	3%	1	-1%	11µM*
Cc1ccccc1NS(=O)(=O)c1cc2c3c(c1)C(C)C(=O)N3CCC2 (configuration not stated)	21%	-2	-4%	0	.	-2%
